Data taken from PubChem BioAssay (NCI).
The panel holds about 79,000 compounds, 15% with a hit somewhere; the sample as a whole holds those more often. Active and inactive are the calls of the source. Cut-off read from the data, not from the text of the source: active = growth inhibition above about 70%; inactive = the rest.

Columns and labels:
[1] = NCI Yeast Anticancer Drug Screen. Data for the rad50EPP+ strain (AID 151);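 note: 0% = growth of vehicle-treated control cultures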; conditions: S. cerevisiae rad50 mutant strain, hits give high values
Outline: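 Strain rad50EPP+; compound exposure; % growth inhibition vs vehicle.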

[2] = NCI Yeast Anticancer Drug Screen. Data for the rad50 strain (AID 155);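 note: 0% = growth of vehicle-only cultures of the same strain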; conditions: S. cerevisiae rad50 strain growth inhibition, hits give high values
Outline: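 Yeast carrying a defined DNA repair defect were exposed to test compounds, and growth was compared with vehicle-treated controls to give percent inhibition.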

[3] = NCI Yeast Anticancer Drug Screen. Data for the mec2-1 strain (AID 157); conditions: S. cerevisiae mec2-1 strain, hits give high values
Outline: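 Cells of the genetically defined mec2-1 yeast strain are incubated with test compound. Inhibition of growth is calculated against vehicle-treated controls.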

[4] = NCI Yeast Anticancer Drug Screen. Data for the rad14 strain (AID 159);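 note: 0% = growth of vehicle-treated control cultures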; conditions: S. cerevisiae rad14 strain growth inhibition, hits give high values
Outline: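 Yeast cells carrying a defined DNA-repair defect were exposed to compounds, and growth inhibition was calculated relative to vehicle-treated control cultures.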

[5] = NCI Yeast Anticancer Drug Screen. Data for the sgs1 mgt1 strain (AID 161);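 note: 0% = growth of cultures given vehicle only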; conditions: S. cerevisiae sgs1 mgt1 strain, hits give high values
Outline: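 Test agents were incubated with a DNA-repair-mutant yeast strain. Growth was then read and compared against vehicle-treated controls.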

[6] = NCI Yeast Anticancer Drug Screen. Data for the CLN2oe strain (AID 163);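 note: 0% = growth of vehicle-only control cultures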; conditions: S. cerevisiae CLN2oe strain, hits give high values
Outline: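 Strain altered in cell-cycle control, incubated with compound; growth compared to solvent-treated controls.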

[7] = NCI Yeast Anticancer Drug Screen. Data for the cln2 rad14 strain (AID 165);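 note: 0% = growth equal to vehicle treated cultures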; conditions: S. cerevisiae cln2 rad14 strain, hits give high values
Outline: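 The screen exposed genetically defined yeast (cln2 rad14) to test compounds and scored growth inhibition relative to vehicle-treated controls.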

[8] = NCI Yeast Anticancer Drug Screen. Data for the bub3 strain (AID 167); conditions: S. cerevisiae bub3 mutant strain, hits give high values
Outline: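 Compounds were applied to a genetically altered yeast strain carrying a cell-cycle control defect. Growth inhibition was scored against vehicle-treated controls.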

[9] = NCI Yeast Anticancer Drug Screen. Data for the wt2 strain (AID 169);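 note: 0% = growth of vehicle-treated yeast cultures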; conditions: S. cerevisiae wt2 strain growth inhibition, hits give high values
Outline: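 Steps: yeast strain treated with compound; growth recorded; inhibition calculated relative to cultures given vehicle alone.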

[10] = NCI Yeast Anticancer Drug Screen. Data for the mlh1 strain (AID 171);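 note: 0% = growth of vehicle-treated control cultures of the same strain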; conditions: S. cerevisiae mlh1 strain growth inhibition, hits give high values
Outline: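 Yeast screen: mutant strain plus compound, growth scored against vehicle control wells.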

[11] = NCI Yeast Anticancer Drug Screen. Data for the sgs1 strain (AID 173);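 note: 0% = growth of vehicle-only control cultures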; conditions: S. cerevisiae sgs1 mutant, hits give high values
Outline: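 Inhibition of yeast growth served as the measure. The mutant strain was treated with each compound, and growth was normalised to cultures receiving vehicle alone.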

[12] = NCI Yeast Anticancer Drug Screen. Data for the mlh1 rad18 strain (AID 175); conditions: S. cerevisiae mlh1 rad18 strain growth inhibition, hits give high values
Outline: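 Compound-treated yeast growth, normalised to vehicle controls. Strain bears defined DNA repair mutations.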

[13] = NCI Yeast Anticancer Drug Screen. Data for the rad18 strain (AID 177); conditions: S. cerevisiae rad18 mutant growth inhibition, hits give high values
Outline: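 Inhibition values reflect reduced yeast growth compared with vehicle-treated controls, using a strain engineered with a DNA damage repair defect.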

[14] = NCI Yeast Anticancer Drug Screen. Data for the wt1 strain (AID 149);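 note: 0% = growth of vehicle-treated wt1 cultures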; conditions: S. cerevisiae wt1 strain (SPY 50644) growth inhibition, hits give high values
Outline: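 Yeast wt1 strain exposed to compounds; growth inhibition measured relative to vehicle-treated controls.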

[15] = at 5.0 µM (retest, dose inferred, filed as 0.5)
[16] = at 50.0 µM (retest, dose inferred, filed as 5.0)

Measured: growth inhibition

Cc1cccc(/C=N/NC(=S)N(C)CCc2ccccn2)n1
inactive: [1]; at 1.2 µM -23% | [1]; at 3.7 µM -11% | [1]; at 11.0 µM 54% | [2]; [15] 16% | [5]; [15] 44% | [7]; [15] 9% | [8]; at 1.2 µM 56% | [8]; [15] 56% | [12]; [15] 61%
active: [1]; at 33.0 µM 84% | [1]; at 100.0 µM 90% | [2]; at 1.2 µM 91% | [2]; at 3.7 µM 94% | [2]; at 11.0 µM 96% | [2]; at 33.0 µM 98% | [2]; [16] 99% | [2]; at 50.0 µM 78.6% | [2]; at 100.0 µM 98% | [3]; at 1.2 µM 94% | [3]; at 3.7 µM 97% | [3]; [15] 81% | [3]; at 11.0 µM 98% | [3]; at 33.0 µM 99% | [3]; [16] 97% | [3]; at 50.0 µM 86.7% | [3]; at 100.0 µM 99% | [4]; at 1.2 µM 95% | [4]; at 3.7 µM 97% | [4]; at 11.0 µM 99% | [4]; at 33.0 µM 99% | [4]; at 100.0 µM 99% | [5]; [16] 97% | [5]; at 50.0 µM 91.3% | [6]; at 1.2 µM 81% | [6]; at 3.7 µM 92% | [6]; at 11.0 µM 97% | [6]; at 33.0 µM 98% | [6]; at 100.0 µM 98% | [7]; [16] 97% | [7]; at 50.0 µM 90.7% | [8]; at 3.7 µM 91% | [8]; at 11.0 µM 97% | [8]; at 33.0 µM 98% | [8]; [16] 99% | [8]; at 50.0 µM 91% | [8]; at 100.0 µM 98% | [9]; at 1.2 µM 89% | [9]; at 3.7 µM 93% | [9]; at 11.0 µM 97% | [9]; at 33.0 µM 98% | [9]; at 100.0 µM 99% | [10]; at 1.2 µM 91% | [10]; at 3.7 µM 95% | [10]; at 11.0 µM 98% | [10]; at 33.0 µM 98% | [10]; at 100.0 µM 99% | [11]; at 1.2 µM 97% | [11]; at 3.7 µM 98% | [11]; at 11.0 µM 99% | [11]; at 33.0 µM 99% | [11]; at 100.0 µM 98% | [12]; [16] 99% | [12]; at 50.0 µM 92.1% | [13]; at 1.2 µM 92% | [13]; at 3.7 µM 96% | [13]; at 11.0 µM 98% | [13]; at 33.0 µM 98% | [13]; at 100.0 µM 98%

CCOC(=O)C(NC(=O)CC)(N1CCN(c2cc3c(cc2F)c(=O)c(C(=O)O)cn3C2CC2)CC1)C(F)(F)F (stereo unspecified)
active: [2]; at 33.0 µM 90% | [2]; at 50.0 µM 91.5% | [2]; at 100.0 µM 97% | [3]; at 50.0 µM 84.1% | [3]; at 100.0 µM 96% | [4]; at 100.0 µM 91% | [6]; at 100.0 µM 86% | [8]; at 50.0 µM 79.1% | [8]; at 100.0 µM 91% | [9]; at 100.0 µM 84% | [11]; at 100.0 µM 88% | [12]; at 50.0 µM 74.5% | [13]; at 100.0 µM 91%
inactive: [14]; at 1.2 µM -2% | [14]; at 3.7 µM 1% | [14]; at 11.0 µM 0% | [14]; at 33.0 µM 14% | [14]; at 100.0 µM 66% | [1]; at 1.2 µM -1% | [1]; at 3.7 µM 1% | [1]; at 11.0 µM 3% | [1]; at 33.0 µM 3% | [1]; at 100.0 µM 11% | [2]; at 1.2 µM 0% | [2]; at 3.7 µM 5% | [2]; [15] -10% | [2]; at 11.0 µM 47% | [2]; [16] 61% | [3]; at 1.2 µM -1% | [3]; at 3.7 µM -5% | [3]; [15] 0% | [3]; at 11.0 µM 1% | [3]; at 33.0 µM 47% | [3]; [16] 6% | [4]; at 1.2 µM 0% | [4]; at 3.7 µM 2% | [4]; at 11.0 µM 6% | [4]; at 33.0 µM 29% | [5]; [15] -2% | [5]; [16] 15% | [5]; at 50.0 µM 28.6% | [6]; at 1.2 µM 1% | [6]; at 3.7 µM 3% | [6]; at 11.0 µM -3% | [6]; at 33.0 µM 21% | [7]; [15] 1% | [7]; [16] -1% | [7]; at 50.0 µM 45.6% | [8]; at 1.2 µM -40% | [8]; at 3.7 µM 0% | [8]; [15] -14% | [8]; at 11.0 µM 0% | [8]; at 33.0 µM 18% | [8]; [16] 2% | [9]; at 1.2 µM -1% | [9]; at 3.7 µM -4% | [9]; at 11.0 µM -2% | [9]; at 33.0 µM 10% | [11]; at 1.2 µM 0% | [11]; at 3.7 µM 1% | [11]; at 11.0 µM 4% | [11]; at 33.0 µM 28% | [12]; [15] -3% | [12]; [16] 21% | [13]; at 1.2 µM -2% | [13]; at 3.7 µM -2% | [13]; at 11.0 µM 0% | [13]; at 33.0 µM 23%

CCN(CC)CC(O)c1cc(-c2ccc(Cl)cc2)nc2c(-c3ccccc3)cccc12 (stereo unspecified)
active: [14]; at 11.0 µM 98% | [14]; at 33.0 µM 98% | [14]; at 100.0 µM 95% | [1]; at 11.0 µM 96% | [1]; at 33.0 µM 98% | [1]; at 100.0 µM 95% | [3]; at 11.0 µM 98% | [3]; at 33.0 µM 98% | [3]; [16] 98% | [3]; at 50.0 µM 87.9% | [3]; at 100.0 µM 96% | [4]; at 11.0 µM 99% | [4]; at 33.0 µM 98% | [4]; at 100.0 µM 95% | [5]; [16] 97% | [5]; at 50.0 µM 97.7% | [6]; at 11.0 µM 98% | [6]; at 33.0 µM 97% | [6]; at 100.0 µM 94% | [7]; [16] 91% | [8]; at 11.0 µM 98% | [8]; at 33.0 µM 97% | [8]; [16] 95% | [8]; at 100.0 µM 92% | [9]; at 11.0 µM 99% | [9]; at 33.0 µM 98% | [9]; at 100.0 µM 94% | [10]; at 11.0 µM 99% | [10]; at 33.0 µM 98% | [10]; at 100.0 µM 95% | [11]; at 11.0 µM 98% | [11]; at 33.0 µM 98% | [11]; at 100.0 µM 96% | [12]; [16] 96% | [12]; at 50.0 µM 99.2% | [13]; at 11.0 µM 98% | [13]; at 33.0 µM 98% | [13]; at 100.0 µM 95%
inactive: [14]; at 1.2 µM 0% | [14]; at 3.7 µM -2% | [1]; at 1.2 µM -1% | [1]; at 3.7 µM 7% | [3]; at 1.2 µM -8% | [3]; at 3.7 µM -3% | [3]; [15] 32% | [4]; at 1.2 µM -2% | [4]; at 3.7 µM 4% | [5]; [15] 41% | [6]; at 1.2 µM 0% | [6]; at 3.7 µM 2% | [7]; [15] 6% | [7]; at 50.0 µM 8.2% | [8]; at 1.2 µM 1% | [8]; at 3.7 µM -5% | [8]; [15] 22% | [8]; at 50.0 µM 46.3% | [9]; at 1.2 µM -2% | [9]; at 3.7 µM -4% | [10]; at 1.2 µM -2% | [10]; at 3.7 µM 2% | [11]; at 1.2 µM -1% | [11]; at 3.7 µM 3% | [12]; [15] 59% | [13]; at 1.2 µM -2% | [13]; at 3.7 µM -1%
